By inhibition is commonly meant the relative decrease from the control value, in per cent.

Out of some 360,000 compounds screened, about 2,100 (0.58%) were called active.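 The calls were made as follows: active = inhibition at 20 µM, scaled to each plate's controls, above about 33% (limit read from the data); inactive = the rest.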 What follows is part of a selection rich in actives, with near analogues and random picks from the rest.

The target of the experiment is 26S proteasome non-ATPase regulatory subunit 14 (Homo sapiens) (UniProt O00487). Description: Rpn11 (PSMD14) deubiquitinase inhibitors, primary screen, biochemical, fluorescence polarization, uHTS (AID 588493). The note with it: human 26S proteasome, Ub4-pepOG fluorescence polarization; at 20 µM; stronger effect = higher value; 20S core pre-blocked with epoxomicin. (In fluorescence polarisation assays a small probe gives low polarisation when free and higher when bound to something large.)
Sequence of 26S proteasome non-ATPase regulatory subunit 14 (Homo sapiens) (O00487 whole entry, looked up): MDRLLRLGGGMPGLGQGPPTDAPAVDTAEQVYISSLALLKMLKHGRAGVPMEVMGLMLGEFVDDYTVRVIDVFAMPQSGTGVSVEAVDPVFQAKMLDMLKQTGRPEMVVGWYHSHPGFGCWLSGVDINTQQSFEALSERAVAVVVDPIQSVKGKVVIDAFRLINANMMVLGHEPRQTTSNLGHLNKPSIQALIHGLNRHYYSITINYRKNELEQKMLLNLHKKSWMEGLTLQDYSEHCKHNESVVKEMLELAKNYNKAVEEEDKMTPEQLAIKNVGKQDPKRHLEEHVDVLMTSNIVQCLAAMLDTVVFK
Turning to `CCCCN(C(=O)c1ccc(C)o1)c1c(N)n(CCCC)c(=O)[nH]c1=O`, the inhibition is -3.8% (inactive).

As for `c1csc(-c2nnc(COc3ccc4c(c3)OCO4)o2)c1`, the inhibition was -8.5% (inactive).

Consider `Cc1ccc2cc(C#N)c(NCCNC(=S)NCCCN3CCOCC3)nc2c1`, for which the inhibition is 50.7% (active).

On to `CCCNC(=O)C1(C)CCN(C(=O)c2ccccc2OC(F)(F)F)C1` (centres undefined), for which the inhibition was -2.7% (inactive).

On to `Cc1cc2c(cc1C)N1C(=O)c3cc4ccccc4cc3NC(=O)C1C(=O)N2` (centres undefined), for which the inhibition was 7% (inactive).

Consider `O=C1Nc2ccc(Br)cc2/C1=N/N=C/C1=C(N2CCOCC2)C(=C\c2ccccc2)/CC1`, for which the inhibition was 8% (inactive).

Regarding `Cc1c(NC(=O)CSc2nnc(-c3cccnc3)n2N)c(=O)n(-c2ccccc2)n1C`, the inhibition was 0% (inactive).

Turning to `O=C(CNC(=O)c1ccc(Cl)cc1Cl)NCC(=O)Nc1ccccc1N1CCOCC1`, the inhibition is -2.4% (inactive).

Turning to `COc1cc(/C=N/NC(=O)c2cccnc2)ccc1OC(=O)c1cccc(Br)c1`, the inhibition was -13.5% (inactive).

For the compound `O=C(c1ccc2c(c1)N(Cc1ccc(F)cc1)C(=O)CS2)N1CCOCC1`, the inhibition is 1.1% (inactive).

As for `O=C(CN1C(=O)CSc2ncccc21)N1CCOCC1`, the inhibition was -4.6% (inactive).

Regarding `Cc1nnc(SC(C)C(=O)c2c[nH]c3ccccc23)n1C1CC1` (centres undefined), the inhibition was -0.9% (inactive).

Turning to `COc1ccc(NC(=O)Cn2c(-c3ccc(OC)cc3)cn(-c3ccc(C)cc3)c2=O)cc1`, the inhibition is 43.4% (active).

Consider `CCC/C=C(\CCC)C(NC(=O)Cc1ccccc1)c1ccc(C(=O)OC)cc1` (centres undefined), for which the inhibition is 40.7% (active).

For `CCS(=O)(=O)C1=NSC2=NC(=O)/C(=C\c3ccc(OS(=O)(=O)c4ccccc4)cc3)C(=N)N21`, the inhibition is 22.6% (inactive).

Regarding `N#CC(C(=O)c1ccc(S(=O)(=O)N2CCCCCC2)cc1)c1nc2ccccc2[nH]1` (centres undefined), the inhibition is 13.9% (inactive).

Regarding `O=C(OCCOCn1cc(Br)c(=O)[nH]c1=O)c1ccccc1`, the inhibition was 0.6% (inactive).

In the case of `Cc1nnc(SCc2nc3ccccc3nc2C)s1`, the inhibition was -1.4% (inactive).

As to `O=C(c1cccnc1)N(c1cc2sc(=O)oc2c2ccccc12)S(=O)(=O)c1ccccc1`, the inhibition is 2.8% (inactive).

For `COc1ccc(CN2[C@@H](CC(=O)O)c3cc(F)ccc3S2(=O)=O)cc1`, the inhibition is -5.9% (inactive).

Turning to `N#Cc1c(-c2cccs2)nc(SCC(=O)c2ccc(Br)cc2)[nH]c1=O`, the inhibition was 68.3% (active).

Take `CN(C)C(=O)c1ccc(NC(=O)c2ccccc2-c2ccccc2)cc1`: the inhibition is 7% (inactive).

As for `CCC(=O)Nc1ccc2nc(C)n(Cc3ccccc3Cl)c(=O)c2c1`, the inhibition is -7.7% (inactive).

For `CCOc1ccc2nc(C(=O)N3CCCC(C)C3)sc2c1` (centres undefined), the inhibition is -2.7% (inactive).

Consider `Cc1cccc(OCc2nnc(SCc3nc4cc(C(F)(F)F)ccc4c(=O)[nH]3)o2)c1`, for which the inhibition is 46.5% (active).

Consider `Cc1c(NC(=O)CSc2nnnn2-c2ccc(C(=O)O)cc2)c(=O)n(-c2ccccc2)n1C`, for which the inhibition was -4.2% (inactive).

Regarding `CCOc1ccc(CN2CCN(Cc3ccc4cc(F)ccc4n3)CC2CCO)cc1` (centres undefined), the inhibition was -0.7% (inactive).

In the case of `N#Cc1cccc(NC(=O)COC(=O)c2ccccc2C(=O)c2ccc(Cl)c([N+](=O)[O-])c2)c1`, the inhibition was -2.3% (inactive).

Take `CCOc1ccc(-n2c(O)c(/C=N/c3ccnn3Cc3ccncc3)c3ccccc3c2=O)cc1`: the inhibition is 76.5% (active).

For the compound `COc1cc(OC)cc(C(=O)Nc2ncc3c(n2)CC(C)(C)CC3=O)c1`, the inhibition was 1.2% (inactive).

Turning to `Cc1ccc2c(c1)nnc1nnc(SCC(=O)O)n12`, the inhibition was -12% (inactive).

Regarding `CONc1nc2nonc2nc1NOC`, the inhibition was 2.2% (inactive).

For `CCC(C)N1CC(=O)N2Cc3[nH]c4ccccc4c3C[C@H]2C1=O` (some centres undefined), the inhibition is 7.3% (inactive).

On to `CCC(C)Cn1c(O)cc2nn(-c3nc4ccccc4s3)c(=O)c-2c1C` (centres undefined), for which the inhibition was 95.3% (active).

For the compound `COc1ccc(CCNC(=O)CCNS(=O)(=O)c2cc(Br)cnc2N)cc1OC`, the inhibition was 0.1% (inactive).

Take `O=C(CCN1CCN(C/C=C/c2ccccc2)CC1)Nc1cccc(F)c1`: the inhibition is 2.3% (inactive).

With `COc1ccc2[nH]c3c(C)c4cc[n+](C)cc4c(C)c3c2c1`, the inhibition was 88.8% (active).

For `COc1ccc(Cn2c(O)c(/C=C3/C=CC=N3)c(=O)[nH]c2=O)cc1`, the inhibition is 14.5% (inactive).

In the case of `CC(C)CC(O)C1CCN(C(=O)CCc2nnc(-c3ccc4c(c3)OCO4)o2)CC1` (centres undefined), the inhibition is -1.9% (inactive).

For `Cc1nc2ccccc2n1C(=O)N1CCOCC1`, the inhibition is 58.5% (active).

Turning to `NC(=O)COc1ccc(/C=N/NC(=O)C2CCCN2S(=O)(=O)c2ccc(Cl)cc2)cc1` (centres undefined), the inhibition is -4.1% (inactive).

With `Cc1cccc(NS(=O)(=O)c2ccc([N+](=O)[O-])cc2)n1`, the inhibition was -2.6% (inactive).

`Cn1nnnc1SCC(=O)Nc1ccccc1C(=O)NC1CC1`: the inhibition was 5.5% (inactive).

Turning to `COCCCNC(=S)NCCNc1nc2cc(C)c(C)cc2cc1C#N`, the inhibition was -1.6% (inactive).

Turning to `O=C(Cc1ccc(F)cc1)N1CCN=C1SCc1cccc([N+](=O)[O-])c1`, the inhibition was 3% (inactive).

For `CC(C)Cn1c(=O)c2ccccc2n2c(CCC(=O)NCc3ccccn3)nnc12`, the inhibition is 4.1% (inactive).

With `C=CCn1c(-c2ccccc2OCC)n[nH]c1=S`, the inhibition is -4.4% (inactive).

Regarding `COCCCN1C(=O)c2ccc(C(=O)OCC(=O)NCc3ccccc3OC)cc2C1=O`, the inhibition is 3.9% (inactive).

For the compound `CCCCc1nnc(NC(=O)CS(=O)(=O)Cc2ccccc2)s1`, the inhibition is 5.2% (inactive).

For the compound `Cc1ccc(NC(=O)NNC(=O)c2sccc2-n2cccc2)cc1`, the inhibition is -1.9% (inactive).

Turning to `CCOc1cc(/C=C2\SC(N3CCCC(C)C3)=NC2=O)ccc1O` (centres undefined), the inhibition is 62.1% (active).

Turning to `Cc1cccc(-n2c(SCC(N)=O)nc3c(c2=O)C2(CCCCC2)Cc2ccccc2-3)c1`, the inhibition is 14.6% (inactive).

On to `CC1CCCCC1NC(=O)CCS(=O)(=O)c1cccc2nonc12` (centres undefined), for which the inhibition was -3.4% (inactive).

For `CCN1CCN(c2cc3nc(C)n(Cc4ccccc4)c(=O)c3cc2NC(=O)c2ccccc2F)CC1`, the inhibition is 47.3% (active).

Regarding `C=CC[n+]1c(-c2ccc(C)cc2)csc1NNC(=O)Nc1ccccc1`, the inhibition was 42.6% (active).

As for `Cc1c(C=O)n(C)n(-c2ccccc2)c1=O`, the inhibition was 8.1% (inactive).

As to `Cc1c(OC(C)C(=O)N[C@@H](Cc2ccccc2)C(=O)O)ccc2c3c(c(=O)oc12)CCCC3` (some centres undefined), the inhibition was -4.9% (inactive).

Take `CCOC(=O)CSc1nc2ccc(C)cc2n2cnnc12`: the inhibition is 3.8% (inactive).

As for `Cc1ccc(CSCC2Nc3ccc(C(=O)N4CCN(c5ccc(F)cc5)CC4)cc3NC2=O)cc1` (centres undefined), the inhibition was 109% (active).

Turning to `CCOC(=O)NN1C(=O)c2ccccc2NC1c1ccccc1O` (centres undefined), the inhibition is -5.9% (inactive).

`COCCCNC(=O)Cn1c(=O)n(Cc2ccccc2Cl)c(=O)c2cc(OC)c(OC)cc21`: the inhibition is -0.4% (inactive).

`CCOC(=O)C1(Cc2cccc(OC)c2)CCCN(C(=O)CCSC)C1` (centres undefined): the inhibition was 5.4% (inactive).

In the case of `O=C(N/N=C\c1cccc(Br)c1)c1ccccc1-n1cccc1`, the inhibition is 23.2% (inactive).

In the case of `O=C(NNC(=O)c1ccc(-c2ccccc2)cc1)Nc1ccccc1`, the inhibition was -0.3% (inactive).

For the compound `COc1ccc(Cc2cc(-c3ccc(F)cc3)n[nH]c2=O)cc1`, the inhibition is -2% (inactive).

For `Cc1cc(C)nc(NC2=NCC(=O)N2c2ccc(Cl)cc2)n1`, the inhibition is 4.1% (inactive).

Regarding `CCN1CCCC1CNC(=O)c1cc2cc(OC)c(OC)cc2[nH]1` (centres undefined), the inhibition was -10.4% (inactive).

Regarding `Cc1ccc2c(CN3CCN(S(=O)(=O)c4ccccc4C(F)(F)F)CC3)cc(=O)oc2c1`, the inhibition is 3.9% (inactive).

Regarding `Cc1ccc(/C=N/NC(=O)C2=NNC(c3ccccc3)(c3ccccc3)C2)c(O)c1`, the inhibition is 3.5% (inactive).

For the compound `COc1ccc(NC(=O)C(CC(C)C)NS(=O)(=O)c2ccc3c(c2)CCN3C(C)=O)cc1OC` (centres undefined), the inhibition was 6.4% (inactive).

As for `CCOC(=O)n1c(SCC(=O)N(CC)CC)nc2ccccc21`, the inhibition was 4% (inactive).

Regarding `O=C(OCc1cc2ccccc2[nH]c1=O)c1cccnc1`, the inhibition was 93.5% (active).

As for `COc1cccc2c1OCC1COc3c(c(=O)n(C)c(=O)n3C)C21` (centres undefined), the inhibition was -1.5% (inactive).

As to `CCc1noc(C)c1C(=O)N1CCN(S(=O)(=O)c2cccc(C(F)(F)F)c2)CC1`, the inhibition was 0% (inactive).

On to `COc1ccc2cc(C(=O)C3CCCN(C(=O)c4sc(C)nc4C)C3)ccc2c1` (centres undefined), for which the inhibition was 5.8% (inactive).

Regarding `CCCCCCCCc1c(O)nc(-n2[nH]c(C)c(CCO)c2=O)[nH]c1=O`, the inhibition was 11.1% (inactive).

As for `CCCCNC(=O)C(C)N(CCN(C)C)C(=O)CCCN1C(=O)NC(c2ccc(Cl)cc2)C(C(=O)OCc2ccccc2)=C1C` (centres undefined), the inhibition was -1.7% (inactive).

In the case of `CSc1ncnc2c1ncn2CCCNCC(C)c1ccccc1` (centres undefined), the inhibition is -1.5% (inactive).

With `CCCc1nc(-c2cc3cc(C)ccc3[nH]c2=O)no1`, the inhibition is -0.2% (inactive).

As for `Cc1cccc(OCc2nnc(SCn3nnc4ccccc4c3=O)o2)c1`, the inhibition is 6.8% (inactive).

For the compound `CCCCC(=O)Nc1nc(C)c(-c2csc(Nc3ccc(Cl)cc3)n2)s1`, the inhibition is 13.9% (inactive).

In the case of `COc1ccc(NC(=O)CN(C)C(=O)c2cc(C)oc2C)cc1`, the inhibition is -18.9% (inactive).

For the compound `C=CCn1c(SCC(=O)NCc2ccccc2)nnc1-c1cc(Br)ccc1O`, the inhibition is 37.3% (active).

Regarding `C=CCc1ccc(OCCOc2cccc(/C=N/n3cnnc3)c2)c(OC)c1`, the inhibition is -5.7% (inactive).

Turning to `COc1cccc(NC(=O)C2(C)CCN2C(=O)CCC2CCCC2)c1` (centres undefined), the inhibition is -22.2% (inactive).

On to `CCCCCCCCCCOC(=O)Cn1c(COc2cccc(OC)c2)[n+](C)c2ccccc21`, for which the inhibition was 33% (active).

Turning to `C=CC(=O)Nc1ccc(Nc2ccnc(Nc3ccc(N4CCN(C)CC4)cc3)n2)cc1`, the inhibition is 66.1% (active).

For the compound `COC(=O)c1ccc(C(NC(=O)OCc2ccccc2)/C(F)=C/[C@@H](C)C(=O)O)cc1` (some centres undefined), the inhibition was -4.9% (inactive).

Turning to `CC1CCN(c2ccc3c(c2)S(=O)(=O)c2cc(C(=O)O)ccc2C3=O)CC1`, the inhibition is 57.1% (active).

Consider `Cc1ccc(C(=O)NCC(=O)OCc2nnc(-c3ccccc3)o2)cc1`, for which the inhibition is 3% (inactive).

For the compound `CC(C)CC1C(=O)N(Cc2cn(CC3CCCCC3)nn2)CCS(=O)(=O)N1Cc1ccc(-c2ccc(Cl)cc2)cc1` (centres undefined), the inhibition is -2.7% (inactive).

On to `CCCCc1ccc(NC(=O)CN2C(=O)NC(Cc3ccccc3)C2=O)cc1` (centres undefined), for which the inhibition is -0.4% (inactive).

Consider `CN=c1scc(-c2cc(OC)ccc2OC)n1/N=C/c1c(C)[nH]c2ccccc12`, for which the inhibition was 56.4% (active).

For `O=C(O)CCCCOn1ccnc1`, the inhibition was -5.3% (inactive).
